This is one part of a sample in which hits are shown more often than they occur.
PD-1 reverse act = activators reversing PD-1 mediated T-cell inhibition. 29,000 tested, under 10 active. AID 2316. primary human CD4 T cells, PD-L1 beads, CellTiter-Glo 96 h. activation, % (concentration not given with the values); call rule not given here;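 further: 0% = median vehicle wells and 100% = positive control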
STK33 kin inh = blocks human STK33 kinase activity; ADP-Glo luminescence, MBP substrate; inhibition, % at 12.5 µM; 27,000 compounds, 0.44% hits; in the data active means inhibition above about 20%
Target sequence (Q9BYT3 whole entry, looked up): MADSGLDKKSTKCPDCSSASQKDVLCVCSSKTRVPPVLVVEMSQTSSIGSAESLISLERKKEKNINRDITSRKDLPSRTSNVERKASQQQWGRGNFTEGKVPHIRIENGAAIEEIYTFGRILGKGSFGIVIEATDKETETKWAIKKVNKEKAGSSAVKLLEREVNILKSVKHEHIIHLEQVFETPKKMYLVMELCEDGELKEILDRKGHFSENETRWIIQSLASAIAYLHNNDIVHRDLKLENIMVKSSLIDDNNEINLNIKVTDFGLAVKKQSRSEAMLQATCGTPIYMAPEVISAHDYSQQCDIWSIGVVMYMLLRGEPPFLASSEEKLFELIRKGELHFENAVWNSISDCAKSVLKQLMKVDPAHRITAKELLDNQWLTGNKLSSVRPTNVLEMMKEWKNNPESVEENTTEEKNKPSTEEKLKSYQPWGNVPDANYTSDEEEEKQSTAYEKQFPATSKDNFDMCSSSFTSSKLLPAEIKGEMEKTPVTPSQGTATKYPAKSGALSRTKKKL
NOMO-1 viab = STK33 inhibitor candidate reducing NOMO-1 cell viability | NOMO-1 AML viability, CellTiter-Glo luminescence, 72 h | 37,000 compounds, 7.5% hits | inhibition, % (concentration not given with the values); in the data active means inhibition above about 80%
Active calls of the source: *.

Results for CC1=C(C#N)C(C(F)(F)F)(C(F)(F)F)N=C(c2ccncc2)N1 ?
PD-1 reverse act: 0; NOMO-1 viab: 16

What do the screens show for `C[C@H](CO)N1C[C@H](C)[C@@H](CN(C)CC2CCCCC2)Oc2c(NC(=O)NC3CCCCC3)cccc2C1=O`?
NOMO-1 viab: 54

How did C[C@H](CO)N1C[C@H](C)[C@@H](CN(C)Cc2ccc(Cl)c(Cl)c2)Oc2ccc(NC(=O)Nc3ccc4c(c3)OCO4)cc2C1=O do in these assays?
PD-1 reverse act: 1; NOMO-1 viab: 101*

What do the screens show for `Cc1cc(OCC(=O)Nc2ccccc2C(=O)N2CCCCC2)c(C)cc1Br`?
STK33 kin inh: -2; NOMO-1 viab: 17

What do the screens show for `NC(=O)NC(=O)Cc1ccccc1`?
STK33 kin inh: 2; NOMO-1 viab: 27

What do the screens show for `N=C1S/C(=C/c2ccco2)C(=O)N1c1nccs1`?
PD-1 reverse act: -7; STK33 kin inh: 10; NOMO-1 viab: 37

How did O=C(CSc1nc2cc(Cl)ccc2s1)Nc1ccc(I)cc1 do in these assays?
PD-1 reverse act: -4; STK33 kin inh: -1; NOMO-1 viab: 8

How did Cc1ccc(S(=O)(=O)NCC(=O)Nc2ccc(I)cc2)cc1 do in these assays?
PD-1 reverse act: -1; STK33 kin inh: 0; NOMO-1 viab: 12

How did O=C(CCc1nc(-c2ccc(Cl)cc2)no1)N1CCOCC1 do in these assays?
STK33 kin inh: -2; NOMO-1 viab: 14

How did C[C@@H]1CN([C@H](C)CO)C(=O)c2cc(NC(=O)NC3CCCCC3)ccc2O[C@@H]1CN(C)Cc1ccc(C(=O)Nc2ccccc2N)cc1 do in these assays?
PD-1 reverse act: -2; NOMO-1 viab: 99*

How did O=C(CCN1C(=O)C2C3c4ccccc4C(c4ccccc43)C2C1=O)Oc1ccccc1[N+](=O)[O-] (stereo unspecified) do in these assays?
STK33 kin inh: 2; NOMO-1 viab: 0

Results for CCCCn1c(NCc2ccc(OC)cc2O)nc2ccccc21 ?
STK33 kin inh: -2; NOMO-1 viab: 6

What do the screens show for `C[C@@H]1O[C@@H](O[C@H]2[C@H](O)[C@@H](O)[C@H](OC[C@H]3O[C@@H](OC(=O)[C@]45CCC(C)(C)CC4C4=CCC6[C@@]7(C)CC[C@H](O)C(C)(C)C7CC[C@@]6(C)[C@]4(C)CC5)[C@H](O)[C@@H](O)[C@@H]3O)O[C@@H]2CO)[C@H](O)[C@H](O)[C@H]1O` (stereo partly specified)?
PD-1 reverse act: -10; STK33 kin inh: 2; NOMO-1 viab: 122*

Results for C[C@H](CO)N1C[C@H](C)[C@H](CN(C)S(=O)(=O)c2ccccc2)Oc2ccc(NC(=O)Nc3ccc(C(F)(F)F)cc3)cc2CC1=O ?
PD-1 reverse act: -6; STK33 kin inh: 2; NOMO-1 viab: 128*

How did CC(C)Cc1nc(SC(C)C(=O)Nc2cccc(Cl)c2)n[nH]1 (stereo unspecified) do in these assays?
PD-1 reverse act: 0; STK33 kin inh: 1; NOMO-1 viab: 13

Results for COc1ccc(NC(=O)CSc2nc3sc4c(c3c(=O)n2-c2ccccc2)CCCC4)c([N+](=O)[O-])c1 ?
STK33 kin inh: 1; NOMO-1 viab: 7

How did C[C@H]1CN([C@@H](C)CO)C(=O)c2cccc(NC(=O)NC3CCCCC3)c2O[C@H]1CN(C)Cc1ccc(Oc2ccccc2)cc1 do in these assays?
PD-1 reverse act: -2; NOMO-1 viab: 11

Results for c1ccc(CSC23CC4CC(CC(C4)C2)C3)cc1 ?
PD-1 reverse act: -3; NOMO-1 viab: 57

Results for C[C@H](CO)N1C[C@H](C)[C@@H](CN(C)Cc2ccc(Cl)c(Cl)c2)Oc2c(NS(=O)(=O)c3ccc(F)cc3)cccc2C1=O ?
NOMO-1 viab: 19

Results for C[C@@H]1CN([C@H](C)CO)C(=O)c2cccc(NC(=O)c3nc4ccccc4s3)c2O[C@H]1CN(C)S(=O)(=O)c1ccccc1 ?
NOMO-1 viab: 47

How did C[C@@H]1CN([C@H](C)CO)C(=O)c2cccc(NC(=O)c3nc4ccccc4s3)c2O[C@H]1CN(C)CC1CCCCC1 do in these assays?
PD-1 reverse act: -4; NOMO-1 viab: 116*

How did C[C@@H]1CN([C@@H](C)CO)C(=O)c2cccc(NC(=O)Nc3ccccc3)c2O[C@H]1CN(C)Cc1ccc2c(c1)OCO2 do in these assays?
PD-1 reverse act: -4; NOMO-1 viab: 89*

What do the screens show for `Cc1ccnc(NS(=O)(=O)c2ccc(NC(=O)c3cccs3)cc2)n1`?
STK33 kin inh: -1; NOMO-1 viab: -12

What do the screens show for `COc1ccccc1N(Cc1cc2ccc(C)cc2[nH]c1=O)S(=O)(=O)c1ccccc1`?
PD-1 reverse act: 1; STK33 kin inh: 2; NOMO-1 viab: 108*

Results for COc1ccc([Si](C)(C)[C@H]2[C@H](CCn3cc(CCO)nn3)O[C@@]3(C(=O)N(Cc4cccc(N5CCOC5=O)c4)c4ccccc43)[C@@H]2C)cc1 ?
STK33 kin inh: 21*

Results for C/C=C/C/C=C/CCC(=O)[C@H]1O[C@H]1C(N)=O ?
STK33 kin inh: -1; NOMO-1 viab: 114*

What do the screens show for `COc1ccc(Cl)cc1N(CC(=O)Nc1ccc(F)c(F)c1)S(C)(=O)=O`?
PD-1 reverse act: 0; STK33 kin inh: -2; NOMO-1 viab: 8

Results for COc1cc2oc(-c3ccccc3)cc(=O)c2c(OC)c1OC ?
PD-1 reverse act: -3; STK33 kin inh: -4; NOMO-1 viab: 7

What do the screens show for `COc1ccc(NC(=O)Nc2ccc3c(c2)C(=O)N([C@H](C)CO)C[C@H](C)[C@H](CN(C)Cc2ccc(C(=O)Nc4ccccc4N)cc2)O3)cc1`?
PD-1 reverse act: 2; NOMO-1 viab: 39

Results for O=C(Cn1ccc([N+](=O)[O-])n1)Nc1cccnc1 ?
PD-1 reverse act: 4; STK33 kin inh: -1; NOMO-1 viab: -6

Results for O=C(Nc1cccc(Cn2cccn2)c1)c1cc(-c2cccnc2)nc2ccc(Cl)cc12 ?
STK33 kin inh: -1; NOMO-1 viab: 27

Results for C[C@H]1CN([C@@H](C)CO)C(=O)c2cc(NC(=O)Nc3ccc(C(F)(F)F)cc3)ccc2O[C@H]1CN(C)Cc1ccc(Oc2ccccc2)cc1 ?
PD-1 reverse act: -5; NOMO-1 viab: 83*

Results for C[C@@H]1CN([C@@H](C)CO)C(=O)Cc2cc(NS(=O)(=O)c3ccc(F)cc3)ccc2O[C@@H]1CN(C)Cc1ccc(C(=O)Nc2ccccc2N)cc1 ?
PD-1 reverse act: 0; NOMO-1 viab: 112*

What do the screens show for `O=C(Oc1ccc(C=Nc2ccc(F)cc2)cc1)c1ccco1`?
PD-1 reverse act: 2; NOMO-1 viab: 8

How did C[C@@H]1CN([C@@H](C)CO)C(=O)c2cccc(NC(=O)Nc3ccccc3)c2O[C@@H]1CN(C)Cc1ccc(C(=O)O)cc1 do in these assays?
PD-1 reverse act: -1; NOMO-1 viab: 10

Results for CC(C)c1ccccc1Oc1coc2cc(OCC(=O)Nc3ccccc3F)ccc2c1=O ?
PD-1 reverse act: 1; STK33 kin inh: -1; NOMO-1 viab: 28

High-throughput results (PubChem)
